Experimental data: PubChem BioAssay (NCI)
Where “and” joins values, the source holds several entries; their conditions need not be identical. Equal entries are not always repeated. The panel holds about 83,000 compounds, 20% with a hit somewhere; the sample as a whole holds those more often.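 Note: values are percent growth. 100 is the growth of untreated cells, values between 100 and 0 indicate rising inhibition; between -100 and 0 indicates cell death.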 Calls of active or inactive are those of the source. How the source made its calls: active means growth percent below 10; inactive means the rest.

system: MDA-MB-468 breast; experiment: NCI-60 one-dose screen, 48 h (100 = growth as untreated, 0 = no growth, -100 = all killed); details: 10 µM unless noted

| Compound | growth |
| --- | --- |
| CCN(CC)c1ccc(/C=C(\C#N)c2cc3ccccc3[nH]2)cc1 | 47.3% (inactive) |
| O=[N+]([O-])c1cccc2ccc(N/N=C/c3ccccc3O)nc12 | 4.06% (active) and 89.3% (inactive) |
| CCCCC(=O)N/N=C/c1cc(I)cc(I)c1O | 69% (inactive) |
| COc1ccc2c(c1)c(-c1cc(N)n3nc(-c4cn(C)c5ccc(OC)cc45)cc3n1)cn2C | 142% (inactive) |
| CC12CCC3C(=CCc4cc(O)ccc43)C1CCC2=O (stereo not given) | 96.9% (inactive) |
| N#C/C(=C\c1ccc(-c2ccc(F)cc2)o1)C(=O)Nc1ncc(Cc2ccc(Cl)cc2Cl)s1 | -54.9% (active) |
| COc1ccc(OC)c(-c2c(C#N)c(-c3ccco3)nc3c2c(-c2ccccc2)nn3-c2ccccc2)c1 | 98.4% (inactive) |
| O=C(CO[N+](=O)[O-])Nc1ccc(C(=O)/C=C/c2ccc3c(c2)OCO3)cc1 | 91.9% (inactive) |
| CCCN1CCN(c2ccc3nc(-c4ccc5nc(-c6cc(OC)ccc6OC)[nH]c5c4)[nH]c3c2)CC1 | 114% (inactive) |
| COc1ccc(-c2c(C(=O)NS(C)(=O)=O)n(Cc3cccc(C(F)(F)F)c3)c3ccccc23)cc1 | 86.6% (inactive) |
| O=C1OC(Cc2ccccc2)C1c1ccccc1 (stereo not given) | 97.4% (inactive) |
| CCOC(=O)c1cnn2c(-c3ccc(Cl)cc3)nc(NCc3ccccc3)nc12 | 84.8% (inactive) |
| Cc1[nH]c(C(=O)Nc2ccc(C(=O)NCC3CCNCC3)cc2OC(C)C)c(Cl)c1Cl | 21.5% (inactive) |
| COc1ccc(-c2cc3c4c(nc5ccccc5c4c2)CC(c2cc(OC)c(OC)c(OC)c2)O3)cc1 (stereo not given) | 26.6% (inactive) |
| COC(=O)[C@H]1Cc2c([nH]c3ccccc23)[C@H](c2ccc3c(c2)OCO3)N1 | 102% (inactive) |
| ClCCn1cnc2c(SCc3ccccc3)ncnc21 | 74.8% (inactive) |
| CC1(C)CC[C@]2(C(=O)N3CCOCC3)CC[C@]3(C)C(=CC[C@@H]4[C@@]5(C)CC[C@H](OC(=O)c6cccnc6)C(C)(C)[C@@H]5CC[C@]43C)[C@@H]2C1 | 45.6% (inactive) |
| O=C(CCc1nnc2sc(-c3ccc(Cl)cc3Cl)nn12)c1nc2ncccc2[nH]1 | -66% (active) |
| COc1ccc(C2Nc3c(c(C(C)(C)C)nn3-c3ccccc3)C(=O)CS2)cc1 (stereo not given) | 112% (inactive) |
| COc1ccc2c(c1)sc1nc(-c3ccccc3)c(-c3cccnc3)n12 | 90.1% (inactive) |

| Compound | growth |
| --- | --- |
| c1ccc(-c2cc(-c3cc(-c4ccccc4)on3)no2)cc1 | 84.9% (inactive) |
| CN(C)N1C(=O)c2c(Cl)c(Cl)c(Cl)c(Cl)c2C1=O | 96.1% (inactive) |
| ICCC(c1ccccc1)(c1ccccc1)c1ccccc1 | 22.6% (inactive) |
| CCC(CC(C)C)Nc1ccc(NC(CC)CC(C)C)cc1 (stereo not given) | 71.3% (inactive) |
| CCOC(=O)c1cc(C(=O)c2cc(OC)cc(OC)c2)n2ccccc12 | 30.2% (inactive) |
| CCCCN(CCCC)c1ccc(C(=NC(C)CCCN(CC)CC)c2ccc(N(C)C)cc2)cc1 (stereo not given) | -85.8% (active) |
| O=C(CNc1nc(-c2cccc([N+](=O)[O-])c2)cs1)Nc1cccc(Cl)c1 | 98% (inactive) |
| CC/C=C\C[C@H](F)C/C=C1/C(=O)C=C[C@@H]1C/C=C\CCCC(=O)O | 52.6% (inactive) |
| O=C(/C=C/c1ccccc1)c1cccs1 | 80.2% (inactive) |
| C=C(C)[C@@H]1CC[C@]2(C(=O)NCCNCCNCCN)CC[C@]3(C)[C@H](CC[C@@H]4[C@@]5(C)CCC(=O)C(C)(C)[C@@H]5CC[C@]43C)[C@@H]12 | -49.1% [100 µM] (active) |
| COc1cc2[nH]c(C(=O)c3cc(OC)c(OC)c(OC)c3)c(N)c2cc1C#CCO | 25.6% (inactive) |
| CCCCCc1c(C)[nH]c(/C=C2\N=C(c3ccc[nH]3)C=C2OCc2ccccc2)c1C | -51.6% [100 µM] (active) |
| COC(=O)C1(NC(=O)CNC(=O)OCc2ccccc2)CCCC1 | 96.1% (inactive) |
| COc1ccc([C@H]2c3[nH]c4ccccc4c3C[C@H]3C(=O)N(C4CCN(Cc5c(Cl)cccc5Cl)CC4)CC(=O)N23)c(OC)c1 | 92.8% (inactive) |
| OC1CCc2c(-c3ccc4ncnc(N5CCc6cc(F)c(Cl)cc65)c4c3)cncc21 (stereo not given) | 9.18% (active) |
| COc1ccc2c(c1OC)C(=O)O[C@@H]2[C@H]1c2c(c(C#CC#Cc3ccc(F)c(F)c3)c3c(c2OC)OCO3)CCN1C | 72.4% (inactive) |
| ClCC#CCSc1ncnc2c1ncn2CC#CCCl | -57.2% (active) |
| CC1C(c2ccccc2)OCCN1C(=S)Nc1ccc(S(=O)(=O)N2CCCCC2)cc1 (stereo not given) | 80.4% (inactive) |
| C=C(C=O)[C@@H]1CC[C@]2(C)[C@H](C(=O)C=C3[C@H]4C[C@](C)(C(=O)OC)CC[C@]4(C)CC[C@]32C)[C@@]1(C)CCC#N | 80.2% (inactive) |
| COc1ccc(C(O)c2cc3c(N)c(C(=O)Nc4ccccc4)sc3nc2C)cc1 (stereo not given) | 9.92% (active) |
